# Activity calls are given as the source filed them. The calls were made as follows: active = hit-call score of the fitted dose curve at least 0.9, where 1 is the maximum; inactive = score below 0.9.
# Assay: CCTE_Padilla_ZF_Score.Edema: CCTE's 144 Hour Post-fertilization zebrafish Assay Score for Edema Malformation, Padilla Lab (AID 2284406)
# Protocol: CCTE_Padilla_ZF_Phenotype_Score is a whole embryo, multiplexed assay using zebrafish ova exposed for 144 hours post fertilization on a 96-well plate.CCTE_Padilla_ZF_Score.Edema is one of one assay component(s) measured or calculated from the CCTE_Padilla_ZF_Phenotype_Score assay. It is designed to make measurements of zebrafish development as detected with brightfield microscopy of developing zebrafish embryos.Data from the assay component CCTE_Padilla_ZF_Score.Edema was analyzed into 1 assay endpoints. This assay endpoint, CCTE_Padilla_ZF_Score.Edema, was analyzed in the positive analysis fitting direction relative to DMSO as the negative control and baseline of activity. Using a type of viability reporter, gain-of-signal activity can be used to understand changes in developmentals as they relate to the whole embryo. To generalize the intended target to other relatable targets, this assay endpoint is annotated to the zebrafish development intended target family, where the subfamily is embryonic edema.
# Zebrafish husbandry: Wild type adult zebrafish (Danio rerio; undefined outbred stock obtained from Aquatic Research Organisms, Hampton, NH, 03842) were housed in an AAALAC-approved animal facility at 28C with a 14:10 h light: dark cycle (lights on at 08:30 h). Adult fish (2-3 females per male; density = 15-20 adults per tank) were kept in one of several 9-liter (L) flow-through colony tanks (Aquaneering Inc., San Diego, CA). All adults in a colony tank were placed in a 2 L (static) breeding tank (Aquatic Habitats, Apopka, FL) one hour prior to light onset. Typically, adults from two to three colony tanks were mated on the same day. Two hours after light onset the adults were returned to the colony tank. All embryos were gathered from each breeder tank, pooled, and placed in a 28C water bath for 2 h, followed by two washes with 0.06% bleach (v/v) in 10% Hanks' Balanced Salt Solution (13.7 mM NaCl 0.54 mM KCl, 25 uM Na2HPO4, 130 uM CaCl2 100 um MgSO4 and 420 um NaHCO3,), hereafter referred to as Hanks' solution, for 5 min in order to remove any residual bacteria or fungi. Immediately following washing, the embryos were examined, and healthy embryos were separated from dead or unfertilized eggs and moved into fresh Hanks'. Chemical exposures: Zebrafish embryos were exposed in 96-well plates. Between 6- and 8-hours post fertilization (hpf), healthy embryos (with chorions) were transferred, one embryo per well, into 96 well (0.5 mL) microtiter plates (Cell Culture-Treated, Flat-Bottom Microplate 96 well [Corning Costar, Kennebunk, ME; Cat 09-761-145]) filled with 200 uL of Hanks' solution. A random number generator was used to assign the order in which the rows of embryos were plated in 96 well plates each week. After plating, the embryos were dosed with 0.8 uL of the chemical dosing solution then immediately sealed with AlumaSeal II (Excel Scientific Inc, Victorville, CA) to prevent volatilization of the chemicals, and then placed in a leakproof secondary container. These containers were placed in an incubator maintained on a 14:10 h light: dark cycle at 26C for rearing. On 5 dpf, live larvae were gently moved out of the plate with test chemicals and into a new 96 well mesh plate (Millipore Corp., Bedford, MA) with just the Hanks' solution. Once within the mesh well plate, the animals were rinsed with 400 uL of fresh Hanks' three times, and then the plates were covered with a non-adhesive material (Microseal A, BioRad, Hercules, CA), plate lid added, and then plate sides wrapped in Parafilm (PM992, Bermis Company, Neenah, WI), and returned to the incubator. This rinse on 5 dpf was conducted to lessen the possible exposure of the human assessors to the chemicals during detailed examination of each larva at 6 dpf.Larval assessments: On 6 dpf between 8 and 10 AM, two individual assessors, blinded to the chemical treatments, independently examined each larva for mortality, hatching status, and malformations using an Olympus SZH10 stereo microscope. […]
SMILES,outcome,AC50
O=C(O)C(F)(F)OC(F)(F)C(F)(F)OC(F)(F)C(=O)O,inactive,–
OCC(F)(F)OC(F)(F)C(F)(F)OC(F)(F)C(F)(F)OC(F)(F)F,–,73.7 µM (active)
OCC(F)(F)OC(F)(F)C(F)(F)OC(F)(F)CO,inactive,–
O=C(O)C=CC(F)(C(F)(F)F)C(F)(F)F,inactive,–
O=C(O)C(F)(OC(F)(F)C(F)(F)C(F)(F)F)C(F)(F)F (centres undefined),inactive,–
O=C(O)C(F)(F)OC(F)(F)C(F)(F)OC(F)(F)F,inactive,–
O=C(O)C(F)(F)C(F)(F)C(=O)O,inactive,–
NC(=O)C(F)(F)C(F)(F)F,inactive,–
OCC(F)(F)OC(F)(F)C(F)(F)OC(F)(F)C(F)(F)OC(F)(F)CO,inactive,–
FC(F)(F)C(F)(C(F)(F)F)C(F)(F)C(F)(F)CC1CO1 (centres undefined),inactive,–
COC(=O)C(F)(F)C(F)(F)OC(F)(C(F)(F)F)C(F)(F)OC(F)=C(F)F (centres undefined),inactive,–
CC(O)C(F)(F)C(F)(F)F (centres undefined),inactive,–
C=CC(=O)OCC(F)(F)C(F)F,–,8.88 µM (active)
O=S(=O)(F)C(F)(F)C(F)(F)C(F)(F)C(F)(F)C(F)(F)C(F)(F)C(F)(F)C(F)(F)F,inactive,–
